Laboratory results as given in PubChem BioAssay (NCATS).
Records with an inconclusive call do not appear. A call without a number means that no potency is given here. For part of these data: Potency and affinity values are given separately. Calls of active or inactive are those of the source. Unless noted, no rule for the calls is given here.

Legend:
[1] = qHTS profiling of the MIPE4 collection as inhibitors of Plasmodium falciparum (3D7) proliferation (AID 743344); settings: P. falciparum 3D7 in erythrocytes, SYBR Green DNA fluorescence, 72 h; at 28.5 µM
How it was run: (§1)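 Parasite DNA was quantified by SYBR Green I fluorescence (ex 485, em 535 nm) after overnight lysis in saponin/Triton buffer at room temperature. Cultures at 0.3% parasitemia and 2.5% hematocrit were first exposed to compound for 72 h at 37 C; signals were normalised to artemisinin (0.29 uM) and vehicle wells.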

[2] = qHTS profiling of the MIPE4 collection as inhibitors of Plasmodium falciparum (DD2) proliferation (AID 743345); settings: P. falciparum Dd2 in erythrocytes, SYBR Green DNA, 72 h; at 28.5 µM
How it was run: as §1

[3] = qHTS profiling of the MIPE4 collection as inhibitors of Plasmodium falciparum (DD2) proliferation (Rep 2) (AID 743346); settings: P. falciparum Dd2 in erythrocytes, SYBR Green DNA, 72 h; at 28.5 µM
How it was run: as §1

[4] = qHTS profiling of the MIPE4 collection as inhibitors of Plasmodium falciparum (HB3) proliferation (AID 743347); settings: P. falciparum HB3 in erythrocytes, SYBR Green DNA, 72 h; at 28.5 µM
How it was run: as §1

[5] = Ebola virus entry assay, green fluorescence channel
[6] = Ebola virus entry assay, blue channel fluorescence
[7] = Ebola virus entry assay, green channel fluorescence
[8] = Ebola virus entry assay, reporter ratio channel; Channel type: primary
[9] = Ebola virus entry assay, blue channel (ratio component)
[10] = High-throughput drug toxicity screening in the BPDCN cell line Gen2.2 (AID 1224824); settings: Gen2.2 BPDCN cells; at 45.8 µM (top of the series);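 also: cells exposed to compounds for 48 h before reading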
How it was run: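 Readout is ATP luminescence from Gen2.2 cells after two days of drug exposure in serum-containing medium at 37 °C. Values express percent activity, with vehicle defining full signal and 9.2 uM bortezomib defining zero.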

[11] = High-throughput drug toxicity screening in the BPDCN cell line Cal-1 (AID 1224825); settings: Cal-1 BPDCN cell viability, qHTS; at 45.8 µM (top of the series)
How it was run: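 CellTiter-Glo luminescence after 48 h compound exposure; percent activity scaled with DMSO as 100% and bortezomib (9.2 uM final) as 0%. Cal-1 cells seeded at 500/well in RPMI, 10% FBS, no phenol red.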

[12] = qHTS assay for measurement of the activity of small molecule inhibitors on Zika virus induced Caspase-3 activity in human iPSC derived neural progenitor cells (hNPCs) (AID 1224857; active = well fitted curve in the direction sought with a large enough effect; an effect the other way counts as inactive or inconclusive; also: nearly all actives have a fitted effect of over 65% in size); settings: hNPCs ZIKV-induced caspase-3/7, Caspase-Glo luminescence, 6 h; series mostly up to 45.7 µM
How it was run: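 Zika virus (2 FFU/cell) infection of human iPSC-derived NPCs, 6 h, following 1 h compound preincubation. Read-out: Caspase-Glo 3/7 luminescence.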

[13] = qHTS assay for measurement of the activity of small molecule inhibitors on Zika virus induced Caspase-3 activity in human astrocytoma cells (AID 1224859; active = well fitted curve in the direction sought with a large enough effect; an effect the other way counts as inactive or inconclusive); settings: SNB-19 ZIKV-induced caspase-3/7, luminescence, 6 h; series mostly up to 45.7 µM
How it was run: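 Caspase activation in ZIKV-infected SNB-19 cells (2 FFU/cell, 6 h) measured by Caspase-Glo 3/7 luminescence after 30 min RT; compound pre-incubated 1 h; normalised to uninfected and infected controls.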

[14] = qHTS Screen of the MIPE 4.0 Collection Against Ewings Sarcoma (TC71) (AID 1259253; active = well fitted curve in the direction sought with a large enough effect; an effect the other way counts as inactive or inconclusive; also: nearly all actives have a fitted effect of over 40% in size; also: potency is read from the fitted curve at half-maximal effect); settings: TC71 Ewing sarcoma viability, CellTiter-Glo, 48 h; series mostly up to 45.8 µM
How it was run: (§2)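 Viability screen: 48 h incubation at 37C, 95% humidity, 5% CO2 with serially titrated compound, followed by CellTiter-Glo readout.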

[15] = qHTS Screen of the MIPE 4.0 Collection Against Ewings Sarcoma (EW8) (AID 1259255; active = well fitted curve in the direction sought with a large enough effect; an effect the other way counts as inactive or inconclusive; also: nearly all actives have a fitted effect of over 35% in size; also: potency is read from the fitted curve at half-maximal effect); settings: EW8 Ewing sarcoma viability, CellTiter-Glo, 48 h; series mostly up to 45.8 µM
How it was run: as §2

[16] = Immunotoxin (HA22) sensitization/mitigation study. Vehicle arm (PBS) (AID 1159510); settings: cancer cells viability with PBS vehicle (HA22 study); series mostly up to 46.1 µM; also: potency is read from the fitted curve at half-maximal effect
[17] = Immunotoxin (SS1P) sensitization/mitigation study. Vehicle arm (DMEM) (AID 1159513); settings: cell viability with vehicle (DMEM); series mostly up to 46.1 µM
[18] = qHTS Screen of the MIPE 4.0 Collection Against Ewings Sarcoma (RDES) (AID 1259252; active = well fitted curve in the direction sought with a large enough effect; an effect the other way counts as inactive or inconclusive; also: nearly all actives have a fitted effect of over 35% in size; also: potency is read from the fitted curve at half-maximal effect); settings: RD-ES Ewing sarcoma viability, CellTiter-Glo, 48 h; series mostly up to 45.8 µM
How it was run: as §2

[19] = Ebola virus entry assay, ratio channel
[20] = qHTS profiling for inhibitors of Plasmodium falciparum (HB3) proliferation (AID 743324; active = well fitted curve in the direction sought with a large enough effect; an effect the other way counts as inactive or inconclusive); settings: Plasmodium falciparum HB3 blood-stage proliferation; at 28.7 µM (top of the series)
How it was run: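 SYBR Green fluorescence (485 ex/535 em) of lysed cultures, incubated overnight at room temperature in the dark, quantifies parasite DNA. Infected erythrocytes at 0.3% parasitemia and 2.5% hematocrit were exposed 72 h; values normalized to DMSO and 0.29 uM artemisinin controls.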

COc1ccc(C(=O)N2CCCC2=O)cc1
parasite growth, % of DMSO control [1]: 90.2% | parasite growth remaining, % of DMSO control (lower = more inhibition) [2]: 19.7% | parasite growth, % of control (lower = inhibition) [3]: 128% | growth, % of control [4]: 103% | efficacy [5]: -13.7% (inactive) | outcome [6]: inactive | outcome [7]: inactive | outcome [8]: inactive | outcome [9]: inactive | cell viability, % of control (lower = more cytotoxic) [10]: 46.4% | viability (% of control) [11]: 41.6% | Potency [12]: inactive | outcome [13]: inactive | Potency [14]: inactive | Potency [15]: inactive

NC(=O)c1ncn([C@@H]2O[C@H](CO)[C@@H](O)[C@H]2O)c1N
efficacy [5]: -19.4% (inactive) | outcome [6]: inactive | outcome [7]: inactive | outcome [8]: inactive | outcome [9]: inactive | Potency [16]: inactive | outcome [17]: inactive

C[C@@H]1C[C@@H]([C@H](O)CC2CC(=O)NC(=O)C2)C(=O)[C@@H](C)C1
parasite growth, % of DMSO control [1]: 5.16% | parasite growth remaining, % of DMSO control (lower = more inhibition) [2]: 6.36% | parasite growth, % of control (lower = inhibition) [3]: 6.94% | growth, % of control [4]: 5.04% | efficacy [5]: -17.6% (inactive) | outcome [6]: inactive | outcome [8]: inactive | outcome [9]: inactive | cell viability, % of control (lower = more cytotoxic) [10]: 19.5% | viability (% of control) [11]: 10.9% | Potency [12]: inactive | outcome [13]: inactive | Potency [18]: 0.418 µM (active) | Potency [14]: 0.235 µM (active) | Potency [15]: 0.148 µM (active)

CCCCCCCCC(=O)NCc1ccc(O)c(OC)c1
efficacy [5]: -29.4% (inactive) | outcome [6]: inactive | outcome [7]: inactive | outcome [8]: inactive | outcome [9]: inactive | Potency [12]: inactive | outcome [13]: inactive

Cc1[nH]c(=O)c(C#N)cc1-c1ccc2nccn2c1
efficacy [5]: -27% (inactive) | outcome [6]: inactive | outcome [7]: inactive | outcome [8]: inactive | outcome [9]: inactive | Potency [16]: inactive | outcome [17]: inactive

CN(C)[C@@H](CCOc1cccc2ccccc12)c1ccccc1
parasite growth, % of control (lower = inhibition) [3]: 31.8% | efficacy [5]: -116% (inactive) | AC50 [6]: 7.08 µM (active) | AC50 [19]: 3.16 µM (active) | AC50 [8]: 3.16 µM (active)

CCN(CC)C(C)C(=O)c1ccccc1 (configuration not stated)
efficacy [5]: 12% (inactive) | outcome [6]: inactive | outcome [7]: inactive | outcome [8]: inactive | outcome [9]: inactive | Potency [12]: inactive | outcome [13]: inactive

O=C(O)c1nn(Cc2ccc(Cl)cc2Cl)c2ccccc12
remaining proliferation (% of control), lower = more inhibition [20]: 104% | parasite growth, % of DMSO control [1]: 75.4% | parasite growth remaining, % of DMSO control (lower = more inhibition) [2]: 99.8% | parasite growth, % of control (lower = inhibition) [3]: 101% | growth, % of control [4]: 81.1% | efficacy [5]: 44.2% (inactive) | outcome [6]: inactive | outcome [7]: inactive | outcome [8]: inactive | outcome [9]: inactive | Potency [16]: inactive | outcome [17]: inactive | cell viability, % of control (lower = more cytotoxic) [10]: 98.4% | viability (% of control) [11]: 95.1% | Potency [12]: inactive | outcome [13]: inactive | Potency [18]: inactive | Potency [14]: inactive | Potency [15]: inactive

C[C@]12CCC(=O)C=C1CC[C@@H]1[C@@H]2[C@@H](O)C[C@@]2(C)[C@H]1CC[C@]2(O)C(=O)CO
efficacy [5]: 14.5% (inactive) | outcome [6]: inactive | outcome [7]: inactive | outcome [8]: inactive | outcome [9]: inactive | Potency [16]: 0.296 µM (active) | outcome [17]: inactive

CC(C)NCC(O)c1ccc(N)c(C#N)c1 (configuration not stated)
efficacy [5]: -19.3% (inactive) | outcome [6]: inactive | outcome [7]: inactive | outcome [8]: inactive | outcome [9]: inactive | Potency [12]: inactive | outcome [13]: inactive

OC[C@@H](O)[C@H](O)[C@H](O)[C@@H](O)CO
efficacy [5]: -17.3% (inactive) | outcome [6]: inactive | outcome [7]: inactive | outcome [8]: inactive | outcome [9]: inactive

NC(=O)OCCCc1ccccc1
efficacy [5]: 24.7% (inactive) | outcome [6]: inactive | outcome [7]: inactive | outcome [8]: inactive | outcome [9]: inactive | Potency [12]: inactive | outcome [13]: inactive

Cc1c(Cl)c(=O)oc2cc(OP(=O)(OCCCl)OCCCl)ccc12
efficacy [5]: 115% (inactive) | outcome [6]: inactive | outcome [19]: inactive | outcome [8]: inactive | outcome [13]: inactive

C=CCc1cc(OC)c(O)c(C(=O)NCCO)c1
parasite growth, % of DMSO control [1]: 114% | parasite growth remaining, % of DMSO control (lower = more inhibition) [2]: 40.8% | parasite growth, % of control (lower = inhibition) [3]: 125% | growth, % of control [4]: 100% | efficacy [5]: -21.5% (inactive) | AC50 [6]: 12.6 µM (active) | AC50 [19]: 22.4 µM (active) | AC50 [8]: 22.4 µM (active)

COP(=S)(OC)Oc1ccc(Sc2ccc(OP(=S)(OC)OC)cc2)cc1
efficacy [5]: 20.5% (inactive) | outcome [6]: inactive | outcome [7]: inactive | outcome [8]: inactive | outcome [9]: inactive | Potency [12]: inactive | outcome [13]: inactive

Cc1cc(C(C)(C)C)cc(C)c1CC1=NCCN1
parasite growth, % of DMSO control [1]: 58.8% | parasite growth remaining, % of DMSO control (lower = more inhibition) [2]: 38.8% | growth, % of control [4]: 84.3% | efficacy [5]: 93.8% (inactive) | AC50 [6]: 14.1 µM (active) | AC50 [19]: 12.6 µM (active) | AC50 [8]: 12.6 µM (active)

COP(=O)(OC)C(O)C(Cl)(Cl)Cl (configuration not stated)
efficacy [5]: -51.3% (inactive) | outcome [6]: inactive | outcome [8]: inactive | outcome [9]: inactive | Potency [12]: inactive | outcome [13]: inactive

c1ccc2nc(N3CCNCC3)ccc2c1
efficacy [5]: 106% (inactive) | AC50 [6]: 39.8 µM (active) | AC50 [19]: 35.5 µM (active) | AC50 [8]: 35.5 µM (active) | Potency [12]: inactive | outcome [13]: inactive
